{"source": "PubChem BioAssay (NCATS)", "key": {"[1]": {"experiment": "qHTS drug screen for cell cycle checkpoint inhibitors in PARPi-resistant BRCA-mutant ovarian cancer cell lines. (AID 1963452; calls by dose curve)", "details": "PEO1/OlaR viability, CellTiter-Glo luminescence, 96 h, stronger effect = lower value", "summary_of_the_method": "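PEO1, PEO4 and PEO1/OlaR ovarian cancer cells, 600 per well, exposed 96 h at 37C to a dilution series. Viability read by CellTiter-Glo luminescence, normalized to DMSO and empty wells; activity summarized as Z-AUC.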"}, "7G8": {"test_system": "7G8", "experiment": "qHTS profiling for inhibitors of Plasmodium falciparum proliferation (AID 504749); also: nearly all actives have a fitted effect of over 60% in size; also: potency is read from the fitted curve at half-maximal effect;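 as to activity, negative = inhibition: 0% = DMSO vehicle and full inhibition = artemisinin control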", "details": "P. falciparum in erythrocytes, SYBR Green DNA, 72 h; series mostly up to 28.7 µM", "summary_of_the_method": "(§1)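 Fluorescence of SYBR Green-bound parasite DNA, read at 485/535 nm, served as the growth measure. Infected erythrocytes were cultured with compound 72 h; artemisinin (0.29 uM) and DMSO wells defined the normalization range.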"}, "AA1029": {"test_system": "AA1029", "experiment": "qHTS profiling for inhibitors of Plasmodium falciparum proliferation (AID 504749)", "details": "P. falciparum in erythrocytes, SYBR Green DNA, 72 h; series mostly up to 28.7 µM", "summary_of_the_method": "as §1"}, "[2]": {"experiment": "qHTS profiling for inhibitors of Plasmodium falciparum proliferation (AID 504749)", "details": "P. falciparum in erythrocytes, SYBR Green DNA, 72 h", "summary_of_the_method": "as §1"}, "3D7": {"test_system": "3D7", "experiment": "qHTS profiling for inhibitors of Plasmodium falciparum proliferation (AID 504749)", "details": "P. falciparum in erythrocytes, SYBR Green DNA, 72 h; series mostly up to 28.7 µM", "summary_of_the_method": "as §1"}, "AS120": {"test_system": "AS120", "experiment": "qHTS profiling for inhibitors of Plasmodium falciparum proliferation (AID 504749)", "details": "P. falciparum in erythrocytes, SYBR Green DNA, 72 h; series mostly up to 28.7 µM", "summary_of_the_method": "as §1"}, "[3]": {"experiment": "qHTS for identification of novel therapeutic agents for treatment of microphthalmiaassociated transcription factor (MiT) renal cell carcinoma (RCC) (AID 1963991)", "details": "CellTiter-Glo, 48 h, stronger effect = lower value", "summary_of_the_method": "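UOK109/UOK124/UOK145 (TFE3 fusions, three partners); 500 cells/well; MIPE v4.0, 1912 cpds, 11 conc.; 48 h, 37 C; CellTiter-Glo, 15 min RT; lum. Norm.: DMSO 100%, empty 0%.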"}, "[4]": {"details": "TFE3-RCC UOK109 viability, measured here: UOK109 Z-AUC"}, "[5]": {"details": "TFE3-RCC viability, measured here: UOK124 Z-AUC"}, "[6]": {"details": "TFE3-RCC viability, measured here: UOK145 Z-AUC"}, "[7]": {"details": "at 28.7 µM (top of the series), parasite line A"}, "[8]": {"details": "at 28.7 µM (top of the series), parasite line B"}}, "note": "Inconclusive results are not listed. Activity calls are given as the source filed them. Unless noted, calls follow the shape of the dose curve; as a rule, active = well fitted inhibition curve with a large enough effect; inconclusive = small, poorly fitted or top-dose-only effect; inactive = flat fitted curve, though single readings scatter.", "data": [{"smiles": "Cc1cc(=O)oc2cc(O)ccc12", "values": [{"measurement": "Z-AUC", "setting": "[1]", "value": "0.0735 (inactive)"}, {"measurement": "Z-AUC", "setting": "[1]; measured here: PEO1 parental Z-AUC", "value": 0.832}, {"measurement": "Z-AUC", "setting": "[1]; measured here: PEO4 Z-AUC", "value": 0.848}, {"measurement": "Potency", "setting": "7G8", "value": "inactive"}, {"measurement": "Potency", "setting": "AA1029", "value": "inactive"}]}, {"smiles": "Cc1cc(=O)c2c(O)c3c(O)cc(=O)c4c3c3c(cc(O)c1c23)C(C)(C)C=4O", "values": [{"measurement": "Potency", "setting": "[2]; parasite line A", "value": "2.51 µM (active)"}, {"measurement": "Potency", "setting": "[2]; parasite line B", "value": "1 µM (active)"}, {"measurement": "Potency", "setting": "3D7", "value": "1.58 µM (active)"}, {"measurement": "Potency", "setting": "AA1029", "value": "1.78 µM (active)"}, {"measurement": "Potency", "setting": "AS120", "value": "1.78 µM (active)"}]}, {"smiles": "CS(=O)(=O)OCCCCOS(C)(=O)=O", "values": [{"measurement": "z-score", "setting": "[3]; [4]", "value": 1.01}, {"measurement": "z-score", "setting": "[3]; [5]", "value": 2.44}, {"measurement": "z-score", "setting": "[3]; [6]", "value": 1.02}, {"measurement": "activity, negative = inhibition", "setting": "[2]; [7]", "value": "5.89% (inactive)"}, {"measurement": "activity, negative = inhibition", "setting": "[2]; [8]", "value": "-1.27% (inactive)"}, {"measurement": "Potency", "setting": "3D7", "value": "inactive"}, {"measurement": "Potency", "setting": "7G8", "value": "inactive"}, {"measurement": "Potency", "setting": "AA1029", "value": "inactive"}, {"measurement": "Potency", "setting": "AS120", "value": "inactive"}]}, {"smiles": "C[C@]12CCC(=O)C=C1CC[C@@H]1[C@H]2[C@@H](O)C[C@@]2(C)[C@H]1CC[C@]2(O)C(=O)CO", "values": [{"measurement": "activity, negative = inhibition", "setting": "[2]; [7]", "value": "9.9% (inactive)"}, {"measurement": "activity, negative = inhibition", "setting": "[2]; [8]", "value": "19.1% (inactive)"}, {"measurement": "Potency", "setting": "3D7", "value": "inactive"}, {"measurement": "Potency", "setting": "7G8", "value": "inactive"}, {"measurement": "Potency", "setting": "AA1029", "value": "inactive"}, {"measurement": "Potency", "setting": "AS120", "value": "inactive"}]}, {"smiles": "Cn1c(NCCN(CCO)CCCc2ccc([N+](=O)[O-])cc2)cc(=O)n(C)c1=O", "values": [{"measurement": "activity, negative = inhibition", "setting": "[2]; [7]", "value": "6.79% (inactive)"}, {"measurement": "activity, negative = inhibition", "setting": "[2]; [8]", "value": "16.9% (inactive)"}, {"measurement": "Potency", "setting": "3D7", "value": "inactive"}, {"measurement": "Potency", "setting": "AA1029", "value": "inactive"}, {"measurement": "Potency", "setting": "AS120", "value": "inactive"}]}, {"smiles": "O=C(NCCO[N+](=O)[O-])c1cccnc1", "values": [{"measurement": "z-score", "setting": "[3]; [4]", "value": 1.2}, {"measurement": "z-score", "setting": "[3]; [5]", "value": 0.824}, {"measurement": "z-score", "setting": "[3]; [6]", "value": 0.646}, {"measurement": "activity, negative = inhibition", "setting": "[2]; [7]", "value": "22.6% (inactive)"}, {"measurement": "activity, negative = inhibition", "setting": "[2]; [8]", "value": "3.27% (inactive)"}, {"measurement": "Potency", "setting": "3D7", "value": "inactive"}, {"measurement": "Potency", "setting": "7G8", "value": "inactive"}, {"measurement": "Potency", "setting": "AA1029", "value": "inactive"}, {"measurement": "Potency", "setting": "AS120", "value": "inactive"}]}, {"smiles": "Cc1ncc([N+](=O)[O-])n1CC(C)O", "note": "(configuration not stated)", "values": [{"measurement": "z-score", "setting": "[3]; [4]", "value": 1.59}, {"measurement": "z-score", "setting": "[3]; [5]", "value": 0.687}, {"measurement": "z-score", "setting": "[3]; [6]", "value": 1.68}, {"measurement": "activity, negative = inhibition", "setting": "[2]; [7]", "value": "11.8% (inactive)"}, {"measurement": "activity, negative = inhibition", "setting": "[2]; [8]", "value": "17% (inactive)"}, {"measurement": "Potency", "setting": "3D7", "value": "inactive"}, {"measurement": "Potency", "setting": "7G8", "value": "inactive"}, {"measurement": "Potency", "setting": "AA1029", "value": "inactive"}, {"measurement": "Potency", "setting": "AS120", "value": "inactive"}]}, {"smiles": "NNc1nncc2ccccc12", "values": [{"measurement": "z-score", "setting": "[3]; [4]", "value": -0.0991}, {"measurement": "z-score", "setting": "[3]; [5]", "value": 0.525}, {"measurement": "z-score", "setting": "[3]; [6]", "value": 0.517}, {"measurement": "activity, negative = inhibition", "setting": "[2]; at 12.8 µM (top of the series), parasite line A", "value": "-1.16% (inactive)"}, {"measurement": "activity, negative = inhibition", "setting": "[2]; at 12.8 µM (top of the series), parasite line B", "value": "-10.3% (inactive)"}, {"measurement": "Potency", "setting": "7G8", "value": "0.891 µM (active)"}, {"measurement": "Potency", "setting": "AA1029", "value": "inactive"}]}, {"smiles": "CNC[C@@H](O)[C@@H](O)[C@H](O)[C@H](O)CO", "values": [{"measurement": "z-score", "setting": "[3]; [4]", "value": 1.02}, {"measurement": "z-score", "setting": "[3]; [5]", "value": 0.532}, {"measurement": "z-score", "setting": "[3]; [6]", "value": 0.899}, {"measurement": "activity, negative = inhibition", "setting": "[2]; [7]", "value": "7.09% (inactive)"}, {"measurement": "activity, negative = inhibition", "setting": "[2]; [8]", "value": "5.8% (inactive)"}, {"measurement": "Potency", "setting": "3D7", "value": "inactive"}, {"measurement": "Potency", "setting": "7G8", "value": "inactive"}, {"measurement": "Potency", "setting": "AA1029", "value": "inactive"}, {"measurement": "Potency", "setting": "AS120", "value": "inactive"}]}, {"smiles": "C[C@@H](N)C1CCC(C(=O)Nc2ccncc2)CC1", "note": "(some centres not stated)", "values": [{"measurement": "z-score", "setting": "[3]; [4]", "value": 1.67}, {"measurement": "z-score", "setting": "[3]; [5]", "value": 0.534}, {"measurement": "z-score", "setting": "[3]; [6]", "value": 0.866}]}]}
